CF NFkB inh: inhibitors of cystic fibrosis induced NF-kB; KKLEB NF-kB-GFP reporter, PAF-induced, GFP fluorescence overnight; inhibition, % at 5 µM; 360,000 tested, 0.86% active; AID 588850;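 active = at least 50% inhibition at 5 µM, scaled per plate between neutral and stimulator controls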;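 note: PAF is a Pseudomonas aeruginosa culture filtrate used as stimulus; plate controls were PAF-stimulated DMSO wells for no effect and unstimulated DMSO wells for full effect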
HIF-2a inh: blocks HIF-2a reporter activity; 786-0 RCC cells HIF-2a reporter, luciferase luminescence, overnight; inhibition, % at 18.8 µM; 360,000 tested, 0.72% active;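 active = inhibition of the luminescence signal of 40% or more relative to plate controls, in a single-dose primary screen at 18.75 µM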
KKLEB tox: counter-screen for CF NF-kB inhibitors: cytotoxicity; KKLEB CF airway cells viability, ATPlite luminescence, overnight; stronger effect = lower value; cells stimulated with P. aeruginosa culture filtrate; activity change (cytotoxicity), % at 5 µM; 360,000 tested, 0.36% active; AID 602141;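 active = corrected activity change at or below -50% at 5 µM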
Peg3 prom inh-1: inhibitors of Peg3 promoter; inhibition, % at 20 µM; HeLa PEG-Prom luciferase reporter, luminescence, overnight; 360,000 tested, 1.7% active; AID 588405;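 active = inhibition of at least 50% at 20 µM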
MITF TRPM1 inh: inhibitors of MITF-driven TRPM1 promoter in melanoma cells | SK-MEL-5 TRPM1 promoter luciferase, 24 h | inhibition, % at 12.5 µM | 330,000 tested, 0.83% active | AID 488899;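 active = mean inhibition across replicates of 60% or more, whatever share of single replicates reaches that level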
Shn3 inh set2: inhibitors of Schnurri-3 3'UTR reporter in osteoblasts; 360,000 tested, 0.52% active; inhibition, % at 12.5 µM; Clone20 osteoblast Shn3 3'UTR firefly luciferase, 24 h;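 active = mean inhibition of at least 75% with every replicate also reaching 75%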;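 note: 0% = median of neutral control wells and 100% = pilot-screen positive control compound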
Peg3 prom inh-2: Peg3 promoter inhibition confirmation; shares compounds with Peg3 prom inh-1; HeLa PEG-Prom luciferase reporter, luminescence, overnight; inhibition, % at 20 µM; 1,300 tested, 84% active; AID 602417;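 active = at 20 µM dose, 40% or more inhibition averaged across four replicates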
* hit, by the source's call; · = no result shown. In the library only some 2.8% were active in any assay of this set; here they are far more common.

SMILES	CF NFkB inh	HIF-2a inh	KKLEB tox	Peg3 prom inh-1	MITF TRPM1 inh	Shn3 inh set2	Peg3 prom inh-2
CSc1ccc(CN(C)C(=O)C(Cc2ccccc2)NC(=O)c2ccccc2)cc1 (stereo not given)	16	15	-12	66*	4	17	62*
C/C(=N\NC(=O)c1nnn(-c2nonc2N)c1CN(C)c1ccccc1)c1ccccc1O	12	14	6	51*	12	37	71*
CC(=O)Nc1cccc(NC(=O)c2cc(-c3cccnc3)nc3ccc(Cl)cc23)c1	17	4	-18	57*	1	2	47*
COc1ccc(NS(=O)(=O)c2cccc(C(=O)OCC(=O)N3CCN(c4ccc(OC)cc4)CC3)c2)cc1	5	14	-20	5	19	59	·
CCN(CC)C(=O)Cn1ccc(NC(C)=O)nc1=O	6	12	-1	-16	-15	10	·
COc1cc(/C=C/C(=O)CC(=O)/C=C/c2ccc(O)c(OC)c2)ccc1O	-20	17	-2	64*	9	-21	31
O=C1Nc2ccccc2-c2nnnn2C1N1CCCC1 (stereo not given)	·	25	·	·	·	·	·
O=C(O)c1cccc(COc2ccc3c(c2)CCC3)c1	11	88*	-4	85*	96*	77	73*
CCOC(=O)Cn1c2ccc(OC)cc2c2nc3ccccc3nc21	26	16	-46	88*	27	4	33
O=C(Nc1ccccc1Cl)c1cc(C2CCCN(C(=O)c3cccs3)C2)on1 (stereo not given)	-10	-44	2	-40	·	-6	·
COc1cc(OC)cc(-c2cn[nH]c2N)c1	-9	13	-1	-10	3	-7	·
Cc1ccc(Cn2c(=N)n(CC(=O)c3ccccc3)c3ccccc32)cc1	12	10	-15	92*	1	83	86*
CCNC(=O)CC1C(=O)N(C)C(=S)N1NC(=O)c1ccc(Cl)cc1 (stereo not given)	4	9	-4	3	-2	-16	·
CN(Cc1ccc(Cl)cc1)C(=O)COC(=O)CSc1ccc([N+](=O)[O-])cc1	-2	9	4	4	·	22	·
COCC(C)n1c(C)cc(C(=O)COC(=O)c2cccn2C)c1C (stereo not given)	5	12	-1	56*	42	29	45*
COCCCNCCCOc1ccc(Cl)cc1C(C)(C)C	4	-1	-2	62*	0	18	40
Nc1c(Cl)ncnc1NCC(O)CO (stereo not given)	-15	15	3	15	4	3	·
O=C(OCC#CCSc1nnc(-c2cccc3ccccc23)o1)c1ccc2ccccc2c1	-4	-37	-4	-46	-15	-10	·
CCOc1ccc(Nc2c3ccccc3nc3ccccc23)cc1	-41	35	-9	85*	17	63	85*
CCN(CC)CCNc1cccc2sc3ccccc3c(=O)c12	-13	5	-9	101*	·	-18	68*
O=C(NCCc1ccc(F)cc1)Nc1ccccc1Cl	-10	-83	-5	-58	-14	-31	·
CC(C)c1nnc(NC(=O)CC(=O)Nc2ccccc2C(=O)O)s1	1	28	9	57*	32	21	34
O=c1cc2oc3cc(O)c(O)cc3c(-c3ccccc3[N+](=O)[O-])c-2cc1O	12	17	-20	60*	45	25	75*
Cc1nc(Cl)c(C(=O)NCc2ccccc2)c(C)c1Cl	-6	-6	-4	1	-14	11	·
NC(N)=N/N=C/c1ccc(OCc2ccccc2)c(OCc2ccccc2)c1	45	28	-53*	103*	82*	67	99*
SMILES	CF NFkB inh	HIF-2a inh	KKLEB tox	Peg3 prom inh-1	MITF TRPM1 inh	Shn3 inh set2	Peg3 prom inh-2
COc1ccc(C(C)(C)C)cc1NC(=O)C1CC(=O)N(C2CCCC2)C1 (stereo not given)	9	-27	-5	-23	-3	2	·
Cc1ccc(CN(C)C(=O)C2CCC(=O)N(C3CCCCCC3)C2)cc1 (stereo not given)	12	5	-7	-3	-1	-20	·
CN(C)c1ccc(/C=C/c2ccc3ccccc3n2)cc1	-30	76*	-80*	89*	72*	88*	68*
COc1ncnc2c1ncn2CCCN1CCN(c2ccccn2)CC1	4	4	15	18	·	-14	·
CN(C)Cc1c(C(=O)N/N=C/c2ccc(OCc3ccc(F)cc3)cc2)nnn1-c1nonc1N	-16	-7	6	-37	-23	4	·
CC(C)COc1ccc(C(=O)Nc2ccc(NC(=O)c3ccco3)cc2)cc1	-10	-4	6	77*	-13	-6	38
O=C(c1[nH]c(C(F)(F)F)nc1-c1ccccc1)N1CCN(c2ccccc2)CC1	6	8	-12	22	·	5	·
NS(=O)(=O)c1ccc(CCNc2nn3c(-c4ccc(F)c(Cl)c4)cnc3s2)cc1	42	34	-12	67*	·	58	95*
O=C(COC(=O)c1ccccn1)NCCc1ccc(Cl)cc1	-3	14	2	3	25	-10	·
CCN(CCO)c1ccc(N=Nc2cc(C)[nH]n2)cc1	1	55*	-14	72*	76*	15	56*
CC(C)(C)n1nnnc1C(c1ccccc1)N1CCN(C(=O)C2CCCO2)CC1 (stereo not given)	·	13	·	·	·	·	·
CCn1c(SCC(=O)NC2CC2)nnc1-c1csc(C)c1	-2	9	25	9	9	14	·
COc1ccc(CN(C)C(=O)C(Cc2ccccc2)NC(=O)c2ccccc2)cc1F (stereo not given)	27	18	-28	54*	4	8	84*
C[N+](C)(CCOc1ccccc1)Cc1ccccc1	-9	-2	5	7	6	-13	·
O=C(CN(c1ccc(Cl)cc1)S(=O)(=O)c1ccc(Cl)c([N+](=O)[O-])c1)NCCc1ccccc1	-9	7	-1	87*	51	36	31
Oc1ccc(C[C@H]2CNCCN2CCc2cc(C(F)(F)F)cc(C(F)(F)F)c2)cc1	1	-90	-8	58*	0	-18	82*
CN(Cc1ccccc1)C(=O)CCS(=O)(=O)c1ccc2c(c1)NC(=O)CS2	5	6	-4	0	0	-9	·
CC(C)n1cc(CN2CCC(C(=O)Nc3cccc(-c4cccc(Cl)c4)c3)CC2)cn1	12	16	-19	111*	38	18	98*

Bioassay records from PubChem BioAssay.
